The values that follow come from ChEMBL document CHEMBL1201862, “PubChem BioAssay data set” (2004).

Among all 400,000 compounds or so, about 2,100 (0.53%) were called active. Another 14% or so got no clear call; they are omitted. The rule behind the calls is not given here. This excerpt belongs to a sample that is enriched for actives.

Ataxin-2 (Homo sapiens), sequence (Q99700 whole entry): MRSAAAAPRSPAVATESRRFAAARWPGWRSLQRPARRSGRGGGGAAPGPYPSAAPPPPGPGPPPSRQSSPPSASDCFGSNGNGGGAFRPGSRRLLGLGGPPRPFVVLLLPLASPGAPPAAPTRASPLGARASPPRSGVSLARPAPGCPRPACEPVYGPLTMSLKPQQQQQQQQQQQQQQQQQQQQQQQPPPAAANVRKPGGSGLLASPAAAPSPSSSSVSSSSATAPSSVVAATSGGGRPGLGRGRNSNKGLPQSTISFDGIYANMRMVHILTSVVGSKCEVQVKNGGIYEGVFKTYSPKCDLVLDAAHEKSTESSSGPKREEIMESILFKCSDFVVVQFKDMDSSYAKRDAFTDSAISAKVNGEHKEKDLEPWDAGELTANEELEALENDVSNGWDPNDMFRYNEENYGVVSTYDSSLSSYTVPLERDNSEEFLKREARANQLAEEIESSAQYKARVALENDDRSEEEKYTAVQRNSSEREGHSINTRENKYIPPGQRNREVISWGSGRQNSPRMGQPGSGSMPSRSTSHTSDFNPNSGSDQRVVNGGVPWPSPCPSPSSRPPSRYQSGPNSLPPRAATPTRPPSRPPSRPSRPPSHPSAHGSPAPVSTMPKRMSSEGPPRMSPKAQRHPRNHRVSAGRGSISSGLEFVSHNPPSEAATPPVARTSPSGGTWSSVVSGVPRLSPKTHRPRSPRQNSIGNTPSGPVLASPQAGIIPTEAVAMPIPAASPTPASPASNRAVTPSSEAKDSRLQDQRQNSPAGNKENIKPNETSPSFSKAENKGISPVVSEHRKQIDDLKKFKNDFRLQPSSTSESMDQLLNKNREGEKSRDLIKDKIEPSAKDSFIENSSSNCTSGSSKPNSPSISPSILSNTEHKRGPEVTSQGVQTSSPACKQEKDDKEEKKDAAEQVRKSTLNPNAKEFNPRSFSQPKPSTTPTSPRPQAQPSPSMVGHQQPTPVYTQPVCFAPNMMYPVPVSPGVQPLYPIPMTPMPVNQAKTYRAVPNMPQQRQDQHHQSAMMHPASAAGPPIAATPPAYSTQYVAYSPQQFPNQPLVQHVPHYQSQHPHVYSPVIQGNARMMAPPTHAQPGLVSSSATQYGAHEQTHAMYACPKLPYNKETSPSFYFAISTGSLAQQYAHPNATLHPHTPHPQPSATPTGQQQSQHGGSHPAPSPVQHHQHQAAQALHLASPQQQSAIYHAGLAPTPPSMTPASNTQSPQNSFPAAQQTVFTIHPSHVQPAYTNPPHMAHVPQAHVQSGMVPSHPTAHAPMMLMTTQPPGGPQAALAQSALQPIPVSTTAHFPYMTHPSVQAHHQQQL

This assay concerns the target Ataxin-2 (Homo sapiens) (UniProt Q99700). Briefly: qHTS for Inhibitors of ATXN expression. It counts as functional.
Consider `Cc1cc2sc3ccccc3c(=O)c2c(C)c1O`, for which the Potency result is “inactive”.
Take `Cc1ccc2sc(-c3ccc(NC(=O)/C=C\C(=O)O)cc3)nc2c1`: the Potency entry is “inactive”.
With `CCOc1ccc2nc(NCCNC(=O)CC)c(C#N)cc2c1` the entry was “inactive”; with `CCCCN1C(=O)C(O)(CC(=O)c2ccc(C)cc2C)c2cc(Br)ccc21` (stereo unspecified), 31.6 µM (active).
With `COc1ccc(N2C(c3ccsc3)=Cc3cc4c(cc3C2c2c[nH]c3ccccc23)OCO4)cc1` (stereo unspecified) the figure was 28.2 µM (active).
For `CC1Nc2ccccc2C(=O)N1NS(C)(=O)=O` (stereo unspecified), the Potency result was “inactive”.
As for `Cc1cc(NC(=O)C(C)SCC(=O)O)no1` (stereo unspecified), the Potency entry was “inactive”.
Consider `COc1ccc(CN2C(=O)c3cccnc3C2=O)cc1S(=O)(=O)N1CCOc2ccc(C)cc21`, for which the Potency result is “inactive”.
Take `COc1ccc2oc3cc(NCCN(C)C)ccc3c(=O)c2c1`: the Potency entry is “inactive”.
Then `COc1cc(CO)c(Br)cc1OCC(N)=O`, with “inactive”.
For the compound `CCOC(=O)C1=Nc2ccccc2C1=[N+]=[N-]`, the Potency is 39.8 µM (active).
As for `COc1ccc([N+](=O)[O-])cc1NC(=O)CC(c1ccccc1)c1ccccc1`, the Potency result was “inactive”.
With `O=C(O)c1ccc(NC2=C/C(=N/S(=O)(=O)c3cccs3)c3ccccc3C2=O)cc1` the figure was 22.4 µM (active).
Take `CCCCCC(=O)Nc1ncc2c(n1)CC(c1cccs1)CC2=O` (stereo unspecified): the Potency entry is “inactive”.
Then `CCCCNC(=O)CCN1N=C(c2ccccc2)CCC1=O`, with “inactive”; and `CCCCN(CCCNC(=O)c1cc(Nc2ccc(OC)c(OC)c2)nc2ccccc12)Cc1ccccc1`, with 22.4 µM (active).
Then `CC(=O)c1sc2nc(C)c3c(c2c1N)CCCC3`, with “inactive”.
Then `Cc1cc(=O)oc2cc(O[C@@H]3O[C@H](CO)[C@H](O)[C@H](O)[C@H]3O)ccc12`, with “inactive”; and `CCCCNc1c(-c2ccc(OC)c(Sc3ccc(OC)cc3)c2)nc2cnccn12`, with “inactive”; and `Cc1cnc(C(=O)NC(C)CCc2ccccc2)cn1` (stereo unspecified), with “inactive”.
As for `Cn1c2ccccc2c(=O)c2cc(NCCCN3CCOCC3)ccc21`, the Potency entry is “inactive”.
Consider `CN1C(=O)c2cccc3c(N(C)C)ccc(c23)C1=O`, for which the Potency entry is “inactive”.
In the case of `COc1ccc(CCNC(=O)C(=O)NCC2OCCN2S(=O)(=O)c2ccc(OC)c(OC)c2)cc1` (stereo unspecified), the Potency result was “inactive”.
With `CCOC(=O)c1ccc(N2CCOCC2)c(NC(=O)c2ccc3c(c2)OCO3)c1` the entry was “inactive”.
Then `C#CCOCCOCCOCCNc1nc(N2CCN(C(=O)CCCCCCCCCCNC(=O)[C@H]([C@@H](C)CC)n3cc(CCCCN=C(N)N)nn3)CC2)nc(N2CCN(C(=O)CCCCCCCCCCNC(=O)[C@H](CO)n3cc(CCCSC)nn3)CC2)n1`, with 35.5 µM (active).
With `O=C(Cn1ncc(Cl)c(Cl)c1=O)NC1CCCCC1` the figure was 28.2 µM (active).
Regarding `CC1(C)CC(=O)c2sc(NC(=O)CCS(=O)(=O)c3ccccc3)nc2C1`, the Potency is 37.7 µM (active).
With `CC1CCCCC1NC(=O)COC(=O)c1c2c(nc3ccccc13)/C(=C/c1ccco1)CC2` (stereo unspecified), the Potency entry is “inactive”.
As for `O=C(N/N=C\c1c(O)ccc2ccccc12)c1ccc(S(=O)(=O)N2CCCCC2)cc1`, the Potency entry was “inactive”.
Take `CCOc1cccc2cc(-c3csc(NC(=O)CCC(=O)NCCN4CCCCC4C)n3)c(=O)oc12` (stereo unspecified): the Potency result was “inactive”.
As for `O=C(c1ccccc1)C1Oc2ccccc2C2CC(c3cccs3)=NN12` (stereo unspecified), the Potency result is “inactive”.
`Cc1cccc(C)c1NC(=O)CN(C)C(=O)c1cccc(NS(=O)(=O)c2ccccc2)c1`: the Potency entry was “inactive”.
With `COc1ccc(/C=C/C(=O)c2ccccc2)cc1Cn1nnc2ccccc21` the figure was 39.8 µM (active).
Then `COc1cc(/C=C(/C#N)C(=O)NCCCc2ccccc2)ccc1OCC(=O)O`, with “inactive”; and `CN(C)C(=S)N=Nc1[nH]c2ccccc2c1O`, with 1.12 µM (active).
Then `Cn1nnnc1SCc1cccc2ccccc12`, with “inactive”; and `COC(=O)c1c(C)nc2nonc2c1N`, with “inactive”.
In the case of `CCN(CC)c1ccc2cc(C#N)c(=O)oc2c1`, the Potency entry was “inactive”.
As to `COc1cc(C2NC(=O)NC(c3ccccc3)=C2C(C)=O)cc([N+](=O)[O-])c1O` (stereo unspecified), the Potency entry was “inactive”.
Consider `CN(C(=O)COC(=O)c1nc(Cl)c(Cl)c(Cl)c1Cl)C1CCS(=O)(=O)C1` (stereo unspecified), for which the Potency is 33.6 µM (active).
With `COc1ccc(C(=O)N/N=C\c2coc3ccccc3c2=O)cc1` the entry was “inactive”.
With `c1ccc(-c2cnn3c(-c4ccccc4)c(-c4ccccc4)nc3n2)cc1` the entry was “inactive”; with `CCN(CC)C(=O)C1=C(C)N(Cc2ccc(C(C)(C)C)cc2)C(=O)C(CC(=O)NCc2cccc3ccccc23)C1` (stereo unspecified), 25.1 µM (active).
Regarding `CC(C)c1ccc(/C=C2\Oc3c(ccc(O)c3CN3CCN(C)CC3)C2=O)cc1`, the Potency entry was “inactive”.
With `Cc1ccc(C(=O)Nc2c(C)cc(-c3ccccc3)oc2=O)cc1` the entry was “inactive”.
With `COC(=O)Cc1c(C)c2cc3c(c(C)c2oc1=O)OCN(CCc1ccccc1F)C3` the entry was “inactive”; with `COc1cc(CN2CCCC(CO)(Cc3cccc(Cl)c3)C2)cc(OC)c1O` (stereo unspecified), “inactive”; with `COc1ccccc1Cc1c(-c2cccc(Cl)c2)nc2ccc(C)cn12`, 22.4 µM (active).
As to `CCCCC(=O)Nc1nn(CC)c2nc3c(C)cccc3cc12`, the Potency result is “inactive”.
`COc1cc(/C=C(\C#N)c2nc3ccccc3n2C)cc(OC)c1O`: the Potency result was “inactive”.
Turning to `CCNC(=O)N1CCN(S(=O)(=O)c2ccc3c(c2)OCCCO3)CC1`, the Potency result is “inactive”.
Turning to `CN1CCN(c2nc3ccccn3c(=O)c2C=C(C#N)C#N)CC1`, the Potency result was “inactive”.
With `COc1ccccc1/C=C/C(=O)NCC(=O)N=Nc1c(O)[nH]c2ccccc12` the entry was “inactive”; with `Nc1ccc2c(C(F)(F)F)cc(=O)oc2c1`, “inactive”; with `CCOc1ccc(Nc2nc3c(S(=O)(=O)c4cccc(Cl)c4)nnn3c3ccsc23)cc1`, “inactive”.
Turning to `O=[N+]([O-])c1ccc(C2=NN(c3ccccc3)C(c3ccco3)C2)cc1` (stereo unspecified), the Potency result is “inactive”.
With `COc1cc2cc(C(=O)N3CCN(Cc4ccc5c(c4)OCO5)CC3)c(=O)oc2cc1OC` the entry was “inactive”; with `C(=C/c1[nH]ccc2c3ccccc3nc1-2)/c1ccc2c(c1)OCO2`, “inactive”; with `O=S(=O)([N-]c1nc2ccccc2nc1-[n+]1ccn(Cc2ccccc2)c1)c1ccc(Cl)cc1`, “inactive”.
Then `Cc1ccc(C#N)c(SCC(=O)Nc2nccs2)n1`, with “inactive”; and `Cc1cc(C(=O)NCCN2CCOCC2)c2ccccc2n1`, with “inactive”.
Then `CCc1ccc(OCCSc2nc3ccccc3n2CCC(=O)O)cc1`, with “inactive”; and `CCn1c(=N)c(C(=O)NC2CCCC2)cc2c(=O)n3ccccc3nc21`, with “inactive”; and `C=CC[C@H](CC(=O)N(CCO)Cc1ccccc1)C(=O)N[C@@H](COC(=O)[C@@H](CC=C)Cc1ccc(F)cc1)Cc1ccccc1`, with 28.2 µM (active).
As to `CCN1CCN(c2cc(C)c3cc(NC(=O)CCC(=O)Nc4ccc(OC)cc4OC)ccc3n2)CC1`, the Potency result was “inactive”.
With `Cc1ccc(-n2nc(C)c(NC(=O)CCl)c2C)cc1`, the Potency was 39.8 µM (active).
With `Cc1sc2c(c1C)C(O)=C(/C=N/c1ccccn1)S(=O)(=O)N2C` the entry was “inactive”.
In the case of `CC1(Cc2ccccc2Cl)C(=O)Nc2cc(-c3ccccc3Cl)ccc21` (stereo unspecified), the Potency was 39.8 µM (active).
With `COc1ccc(C(CNC(=O)c2ccc(-c3ccccc3Cl)o2)N2CCCC2)cc1` (stereo unspecified) the figure was 17.8 µM (active).
With `COc1ccc2c(c1)C(=NNc1ccc(C(=O)O)cc1)c1cc(OC)ccc1-2`, the Potency is 22.4 µM (active).
With `COc1ccc(C(=O)N2C(=O)c3ccc(N)cc3C2=O)cc1` the entry was “inactive”.
Then `CCCCOc1ccc(N(CC(=O)NCc2ccco2)C(=O)CCC(=O)Nc2nccs2)cc1`, with “inactive”; and `O=C(NCc1ccc2c(c1)OCO2)c1cccnc1Cl`, with “inactive”.
With `CCc1nnc(NC(=O)c2ccc(Br)o2)s1` the entry was “inactive”.
For the compound `O=C(/C=C/c1cn(CC(O)CN2CCCCC2)c2ccccc12)c1ccccc1` (stereo unspecified), the Potency entry was “inactive”.
Consider `Cn1c(=O)n(C)c2cc(NC(=O)CCl)ccc21`, for which the Potency was 28.2 µM (active).
Then `O=C(Nc1ccc2nc3n(c(=O)c2c1)CCCCC3)c1c(F)ccc([N+](=O)[O-])c1F`, with 8.91 µM (active); and `COCCn1c(SCC(=O)NC2CC2)nc2ccccc21`, with “inactive”.
On to `CCc1cc(=O)oc2c(CN3CCCC3)c(O)c(Cl)cc12`, for which the Potency entry is “inactive”.
Then `CN(C)CC(CCC(CN(C)C)C(O)(c1ccccc1)c1ccccc1)C(O)(c1ccccc1)c1ccccc1` (stereo unspecified), with 28.2 µM (active).
As to `CC(OC(=O)c1ccccc1O)C(=O)Nc1ccc(Cl)cn1` (stereo unspecified), the Potency entry is “inactive”.
Consider `O=S(=O)(CCN1C=CC(C(F)(F)F)=NCC1)c1ccc(Cl)cc1Cl`, for which the Potency entry was “inactive”.
With `Cc1c(Cl)cccc1NS(=O)(=O)c1cccc2nsnc12`, the Potency entry is “inactive”.
On to `Cc1cccc(Cn2c(CN3CCC(C(=O)NCc4cccnc4)CC3)cc3ccccc32)c1`, for which the Potency is 22.4 µM (active).
Consider `Cc1ccccc1NCc1ccc([N+](=O)[O-])s1`, for which the Potency entry was “inactive”.
With `CSc1nc(-c2ccc(N(C)C)cc2)c(C#N)c(=O)n1C` the entry was “inactive”; with `Cc1cccc(NC(=O)c2sc3nc4c(c(-c5ccco5)c3c2N)CCC4)c1`, “inactive”.
With `CCN(CC(=O)Nc1cc(Cl)ccc1C)C(=O)C1CCCCC1` the entry was “inactive”; with `Cc1ccc(NC(=O)Cn2ncc(Cl)c(Cl)c2=O)cc1S(=O)(=O)N1CCCCC1`, 31.6 µM (active).
Turning to `O=C(Nc1ccccc1)N(C1=NCCC1)c1ccccc1`, the Potency entry is “inactive”.
With `COc1cc(/C=C2/C(=N)N3C(SC)=NSC3=NC2=O)ccc1OC(=O)c1ccco1` the entry was “inactive”.
With `CC(=O)Oc1ccc2cc(-c3nc4ccccc4n3C)c(=O)oc2c1` the entry was “inactive”; with `COc1ccc(C(=O)Nc2ccc(OCC(=O)N3CCOCC3)cc2)c(OC)c1OC`, “inactive”.
Then `CS(=O)(=O)c1ccc(C(=O)OCC(=O)NC(=O)C2CCCCC2)cc1[N+](=O)[O-]`, with 35.5 µM (active).
With `Cc1cc(N2CCCC2)c(F)cc1/C=C\[N+](=O)[O-]`, the Potency entry is “inactive”.
Then `Cc1cc(C)c2c(N)c(C(=O)N/N=C/c3cccnc3)sc2n1`, with “inactive”.
With `CC(C)(C)N1C(=O)c2ccc(C(=O)Nc3cc(C(=O)O)cc(C(=O)O)c3)cc2C1=O`, the Potency entry is “inactive”.
Turning to `COc1ccc(N(Cc2cc(O)nc3ccccc23)C(=O)CCl)cc1`, the Potency was 39.8 µM (active).
With `COc1ccc(C2=NN(c3ccccc3)C(c3cn(CCC(=O)O)nc3-c3ccccc3)C2)cc1` (stereo unspecified), the Potency entry was “inactive”.
In the case of `O=C(OCc1ccccc1)c1ccc(NCc2cc(O)ccc2O)cc1`, the Potency is 8.91 µM (active).
With `COCC(=O)Nc1nc2n(n1)C(c1ccccc1)CC(c1ccc(OC)cc1)N2` (stereo unspecified) the entry was “inactive”.
